Among all 96,000 compounds or so, about 19,000 (20%) were called active.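 Rule for the calls: active = blocking of liver enzyme CYP2C9 beyond about 50% at 5 µM (limit read from the data); inactive = the rest.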 Not all results are given here.
Target: Cytochrome P450 2C9 (Homo sapiens) (UniProt P11712)
Assay: blockers of cytochrome P450 2C9 activity – biochemical, luminescence, ADME assay, primary screen (AID 777)
Settings: CYP2C9 Supersomes, luciferin-H conversion, at 5 µM, stronger effect = higher value

Cytochrome P450 2C9 (Homo sapiens), sequence (P11712 whole entry, looked up): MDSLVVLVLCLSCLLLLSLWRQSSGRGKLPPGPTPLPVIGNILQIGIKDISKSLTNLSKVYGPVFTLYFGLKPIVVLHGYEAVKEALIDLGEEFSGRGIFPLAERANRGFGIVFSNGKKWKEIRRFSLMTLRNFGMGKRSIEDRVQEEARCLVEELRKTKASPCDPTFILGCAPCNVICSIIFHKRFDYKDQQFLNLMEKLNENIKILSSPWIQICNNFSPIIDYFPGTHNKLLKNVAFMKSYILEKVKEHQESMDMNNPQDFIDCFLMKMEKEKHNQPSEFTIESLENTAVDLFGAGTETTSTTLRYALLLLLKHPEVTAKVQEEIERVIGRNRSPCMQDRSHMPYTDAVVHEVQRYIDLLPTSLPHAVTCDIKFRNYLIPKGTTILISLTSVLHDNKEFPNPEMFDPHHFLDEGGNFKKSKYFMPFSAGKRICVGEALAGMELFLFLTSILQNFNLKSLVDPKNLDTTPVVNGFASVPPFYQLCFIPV

inhibition, inactive:
Cc1cccc(C)c1-n1c(C)cc(/C=C2\C(=O)NN(c3ccccc3)C2=O)c1C 41.5%
CCCCNC(=O)c1ccccc1NC(=O)c1ccccc1N(C)S(C)(=O)=O -0.4%
CC1=NCCN1S(=O)(=O)c1ccc(Br)c(C)c1 -80.5%
CC(C)NC(=O)CSc1ccccc1C(=O)NCc1ccc2c(c1)OCO2 16.9%
C=CCOc1ccc(C2/C(=C(\O)c3c(C)[nH]c(C(=O)OC)c3C)C(=O)C(=O)N2CCN(C)C)cc1 (stereo unspecified) -6.1%
O=C(COC(=O)CCc1c[nH]c(=O)[nH]1)Nc1ccccc1Cl -6%
COc1cccc(N(CC(=O)Nc2cccc(F)c2)S(C)(=O)=O)c1 45.4%
CN(C)S(=O)(=O)c1ccc(Oc2ccc(S(=O)(=O)N(C)C)cc2)cc1 13.3%
NC(=O)Cn1c(=O)oc2ccccc21 -13.8%
Cc1ccc(C(=O)Nc2c(C#N)c(C)c(C)n2Cc2ccccc2)cc1 22.4%
CN(C(=O)C1CCOC1)c1nnc(-c2cccnc2)s1 (stereo unspecified) 0.8%
O=C(COc1ccc2oc3c(c2c1)CCCC3)Nc1ccccn1 2.1%
COc1ccc(-c2noc(-c3cccc(OC)c3OC)n2)cc1OC -101%
CCCCNCc1ccc(SC)cc1 4.1%
N=c1ccn(CC(=O)NC(N)=O)c2ccccc12 -0.4%
COc1ccc2c(c1)cc1n2CCN=C1NN 42.7%
COC(=O)c1[nH]c2ccc(Br)cc2c1NC(=O)Oc1ccccc1 4.5%
O=C1c2ccccc2C(=O)N1CCc1nn[nH]n1 0.5%
CC(=O)c1cn(CCCCCCCCCCn2cc(C(C)=O)c(=O)[nH]c2=O)c(=O)[nH]c1=O 3.4%
CCN1CCN(C(=O)/C=C\C(=O)O)CC1 -4.2%
CC1CCCC(NC(=O)CN2CCN(Cc3ccc(Cl)cc3)C2=O)C1C (stereo unspecified) 15.9%
Cc1ccc(C(=O)N2CCCCCC2)cc1Br -23.3%
Cc1cc2cc(CN(Cc3cccs3)Cc3nnnn3CC3CCCO3)c(=O)[nH]c2cc1C (stereo unspecified) -32.2%
O=C(C1CCCO1)N1CCC(c2nc3ccccc3[nH]2)CC1 (stereo unspecified) -3.1%
Cc1ccc(S(=O)(=O)NCCN2CCOCC2)cc1C 21.9%
COc1ccc(-c2noc(COc3ccc(Cl)c(C)c3)n2)cc1 11.2%
COC(=O)C(C)Oc1ccc2c(-c3cccc([N+](=O)[O-])c3)cc(=O)oc2c1 (stereo unspecified) 28.8%
Cc1cccc(NC(=O)CSc2nnc(-c3ccco3)o2)c1 29.1%
COC(=O)c1ccc(Oc2nc(Nc3ccc(F)cc3)nc(N3CCCC3)n2)cc1 31.9%
CCC(=O)OCc1c(C(F)(F)F)nn(C)c1Oc1cccc(C(F)(F)F)c1 34%
C/C(Cl)=C\Cn1c(Nc2cccc(C)c2)nc2c1c(=O)n(C)c(=O)n2C -7.8%
CC(=O)N1CCN(c2ccc(NCc3ccc(C(C)C)cc3)cc2)CC1 37%
CCN1CCN(C(=O)CN(C)S(=O)(=O)c2ccc(OC)cc2)CC1 -20.1%
CCc1cc2c(=O)c(-c3ccon3)c(N)oc2cc1OC 0.5%
O=c1[nH]nc(CSCc2ccccc2Cl)[nH]1 -20.8%
C/C(=C(\C#N)C(=O)NCCCN1CCOCC1)N(C)C -16.4%
CC(=O)CSc1nnc(CSc2ncccn2)n1C1CCCCC1 -10.7%
CCOC(=O)CN1C(=O)C(=O)c2cc(C)ccc21 8.3%
CNC(=O)c1ccc2nc(NC(C)=O)sc2c1 21.5%
COc1cc(/C=N\NC(=O)CNC(=O)c2cccc([N+](=O)[O-])c2)ccc1O -11.8%
Fc1ccc2nc(Nc3nc4c(s3)CCCC4)sc2c1 -10.4%
CCN(Cc1cc2cc(C)ccc2[nH]c1=O)S(=O)(=O)c1ccccc1 5.9%
CCOC(=O)N1CCN(C(=O)COc2ccc(Br)cc2)CC1 -4.3%
COc1ccc(CC(=O)Nc2sc(Cc3ccccc3)c(C)c2C(N)=O)cc1 20.4%
CCCCc1nnc(NC(=O)CS(=O)(=O)Cc2ccccc2)s1 44.7%
O=C(CN1C(=O)C2C3C=CC(C3)C2C1=O)NCCc1ccccc1Cl (stereo unspecified) 17.1%
COc1cc(/C=N\NC(=O)C2C(=O)NCC2c2ccccc2)cc(OC)c1O (stereo unspecified) -9.3%
COc1ccc(OC)c(N=Cc2c(O)[nH]c3ccccc23)c1 15.1%
COCCCn1c(Cc2csc(Nc3cccc(Cl)c3)n2)nnc1SCC(=O)OC1CCCCC1 44.3%
CC(=O)Nc1ccc(NC(=O)c2sc3nc4c(c(-c5ccc(C)cc5)c3c2N)CCC4)cc1 -4.6%
Cn1cccc1Cc1nnc(SCC(=O)NCCc2ccccc2)n1-c1ccc(F)cc1 48.3%
Nc1nnc(SCCN2C(=O)c3ccccc3S2(=O)=O)s1 -0.2%
O=C(CCn1c(=S)[nH]c2ccccc2c1=O)NCCCN1CCCC1=O -4.6%
O=C(Nc1ccc2c(c1)OCCO2)c1cnccn1 4.9%
CCCNC(=O)N1CCN(C(=O)NCCC)CC1 2.7%
C[C@H](NC(=O)NCCc1ccccc1)C(=O)O 2.2%
COc1cccc(C(=O)Nc2ccc(NC(=O)c3ccco3)cn2)c1 23.4%
COc1cc(OC)cc(C(=O)Nc2ccc(-c3nc4ccccc4o3)c(O)c2)c1 -18.6%
Cc1ccc(C(C)C)c(OCc2nnc(SCC(=O)Nc3nccs3)n2C)c1 3.8%
Cc1csc(OCC(=O)Nc2ccc(C)c(C)c2)n1 4.4%
Cn1cc(S(=O)(=O)N2CCN(c3ccc(F)cc3)CC2)c(=O)n(C)c1=O -8.1%
COC(=O)C(NC(C)=O)(Nc1nc2c(s1)CCCC2)C(F)(F)F (stereo unspecified) 26.9%
COc1ccc(Cl)cc1C(=O)NCc1cn(C)nc1C 1.3%
CCCC(NS(=O)(=O)c1ccc(OC)cc1)C(=O)O (stereo unspecified) 12.5%
COC(=O)c1ccc(C2CC(=O)Nc3cc(OC)c(OC)cc32)cc1 (stereo unspecified) 30.2%
FC(F)(F)c1cc(-c2ccco2)nc(N2CCOCC2)n1 -16.1%
Cc1ccc(C(=O)CSc2nc3ccccc3c(=O)n2N)o1 34.2%
NS(=O)(=O)c1ccc(CCNC(=O)Nc2ccc(Cl)cc2)cc1 30.4%
CSCC[C@H](NC(=O)NCc1cccs1)C(=O)O -6.8%
O=C(CN1C(=O)COc2ccccc21)Nc1ccc(F)cc1 39%
Cc1nc2ccc(C(=O)N3CCSCC3)cc2s1 0.6%
C=CCOc1cccc(CNn2cn[nH]c2=S)c1 -16.1%
Nc1nnnn1/N=C/c1cccs1 -2%
O=C1c2cccnc2C(=O)N1Cc1cccs1 11.6%
CCc1c(-c2ccccc2)nc(N)c(C#N)c1-c1cccs1 21.7%
CCCOC(=O)Cc1c(O)c2ccccc2[nH]c1=O -19.5%
COc1ccc(OC)c(C(=O)c2ccc(C(=O)O)cc2)c1 9.5%
Cc1ccccc1S(=O)(=O)Cc1ccc(C(=O)NCCN2CCCCC2C)o1 (stereo unspecified) 11.1%
Cc1ccc(S(=O)(=O)NCC(=O)N(CC(=O)NC2CCCCC2)Cc2ccco2)cc1 10.4%
c1ccc(-n2nnnc2N2CCOCC2)cc1 -5.9%
COc1ccc(OCC(=O)NCCc2ccc(S(N)(=O)=O)cc2)cc1 41.9%

inhibition, active:
Cc1onc(-c2ccccc2)c1C(=O)Nc1ccccc1C#N 62.8%
Cc1ccc(C2(C(F)(F)F)N=C3Sc4cc(C)cc(C)c4N3C(=O)N2)cc1 (stereo unspecified) 65.5%
Fc1ccc(-n2c(Cc3ccccc3)nnc2SCc2nc(-c3ccc(Cl)cc3)no2)cc1 62.6%
CCOC(=O)C1=C(C)NC(C)=C(C(=O)OCC)C1C1=COCCO1 77.4%
CCN1C(=O)C(CC(=O)Nc2cc(C)ccc2C)SC1=Nc1ccc(S(N)(=O)=O)cc1 (stereo unspecified) 90.8%
Cc1ccc(NC(=S)NC(NC(=O)Cc2cccc3ccccc23)C(Cl)(Cl)Cl)cc1 (stereo unspecified) 96.6%
CCOc1ccc(S(=O)(=O)n2ccnc2)c2ccccc12 93.2%
Nc1ccc(SCCN2C(=O)c3ccccc3C2=O)cc1 71.9%
Cn1c(CC(=O)Nc2ccccc2)nnc1SCC(=O)c1ccccc1 76.5%
COc1ccc(N2CCN(Cc3ccc(Br)s3)CC2)cc1 78.3%
CCn1c(SCC(=O)NCC2CCCO2)nc2cc(S(=O)(=O)N3CCCCC3)ccc21 (stereo unspecified) 50.2%
Cc1ccc(-c2nc(CS(=O)CC(=O)NC3CCCC3)c(C)o2)cc1 (stereo unspecified) 53%
N#CC(C(=O)c1ccc(S(=O)(=O)N2CCCCCC2)cc1)c1nc2ccccc2[nH]1 (stereo unspecified) 67.8%
Cc1noc(C)c1S(=O)(=O)N(CC(=O)Nc1ccc2c(c1)OCCO2)c1ccc(C(C)C)cc1 72.5%
O=C(c1cc2c(s1)CCC2)N1CCN(c2ccccc2)CC1 54.4%
CCC(=O)NC(Nc1nc2ccc(C)cc2s1)(C(=O)OC)C(F)(F)F (stereo unspecified) 97%
COCCn1c(CN2CCC(Cc3ccccc3)CC2)nc2c1c(=O)n(C)c(=O)n2C 54.2%
O=C(CCN1c2ccccc2Sc2ccccc21)Nc1ccccc1 95.4%
Cc1cc(-c2ccc(/C=N/n3cnnc3)o2)c([N+](=O)[O-])cc1C 50.5%
O=C(CC1N=C2c3ccccc3N=C(SCc3ccccc3Cl)N2C1=O)NCc1ccco1 (stereo unspecified) 85.2%
